Measurements reported in PubChem BioAssay (Tox21).
“And” between values parts separate entries of the source, which are not always exact repeats. Equal values may be shown once. Records with an inconclusive call do not appear. Where a structure was tested more than once in an assay, its records may differ in their call. The source made the active and inactive calls. Unless noted, calls follow the shape of the dose curve; as a rule, active = well fitted curve in the direction sought with a large enough effect in the repeat runs; inconclusive = weak or mixed curves; inactive = no such curve, though single readings can be large; an effect the other way counts as inactive or inconclusive.

Key:
[1] = A CellTox Green Cytotoxicity Assay to monitor cytotoxicity in HepG2 cells - 8 hour (AID 1224890); also: nearly all actives have a fitted effect of over 45% in size
Summary of the method: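 First, HepG2 cells (600/well) mixed with reagent were plated; second, after 5 h at 37 C they received compounds via pintool; third, fluorescence was measured at 0 h through 40 h at 8 h intervals.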

[2] = qHTS assay to identify small molecule antagonists of the estrogen receptor alpha (ER-alpha) signaling pathway using the BG1 cell line in the presence of 0.1 nM 17-beta-estradiol - cell viability counter screen (AID 1259241); also: nearly all actives have a fitted effect of over 40% in size
Summary of the method: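 CellTiter-Fluor read (30 min, 37C) on ER-alpha/ERE-luc VM7Luc4E2 cells; 22 hr compound treatment; agonist 0.1 nM E2 final; same-well multiplex.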

[3] = qHTS assay to identify small molecule antagonists of the androgen receptor (AR) signaling pathway using the MDA cell line in the presence of 0.5 nM R1881 - cell viability counter screen (AID 1259242); also: nearly all actives have a fitted effect of over 45% in size; also: potency is read from the fitted curve at half-maximal effect
Summary of the method: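 qHTS format. MDA-kb2 (MMTV-luc, AR/GR responsive) + cpd + 0.5 nM R1881 final, 16 hr 37C/0% CO2 → CellTiter-Fluor 30 min → fluorescence intensity.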

[4] = qHTS assay to identify small molecule HDAC inhibitors (AID 1259364);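 also: wild-type HCT-116 cells with endogenous class I/II HDAC activity; top concentration of the series differs between compounds; nearly all actives have a fitted effect of over 45% in size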
Summary of the method: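 Quantitative high-throughput format: overnight-seeded HCT-116 cells got compounds for 2 hr at 37C; HDAC-Glo I/II reagent added, 30 min RT, luminescence measured.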

[5] = qHTS assay to identify small molecule HDAC inhibitors - cell viability counter screen (AID 1259365); also: series mostly up to about 92 µM; nearly all actives have a fitted effect of over 50% in size
Summary of the method: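 To flag cytotoxic hits, 1,500 wild-type HCT-116 cells per well, plated the day before, receive test compounds for 2hr at 37 C before CellTiter-Glo reagent and a luminescence read.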

[6] = qHTS assay to identify small molecule agonists of the sonic hedgehog signaling (Shh) pathway - cell viability counter screen (AID 1259366); also: nearly all actives have a fitted effect of over 50% in size; also: potency is read from the fitted curve at half-maximal effect
Summary of the method: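 Fluorescence from CellTiter-Fluor reports live cells in this counter screen. NIH/3T3-derived Gli1-Luc reporter cells receive test compounds for 24hr at 37C; reagent goes in at 23hr.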

[7] = qHTS assay to identify small molecule antagonists of the sonic hedgehog signaling (Shh) pathway - cell viability counter screen (AID 1259367); also: nearly all actives have a fitted effect of over 55% in size; also: potency is read from the fitted curve at half-maximal effect
Summary of the method: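 Conditioned medium drove Shh signaling in 3T3 Gli1-Luc cells exposed to compounds at 37C and 5% CO2. Viability was determined from CellTiter-Fluor fluorescence, with reagent incubated 1 hr after 23 hr of treatment.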

[8] = qHTS assay to identify small molecule agonists of the sonic hedgehog signaling (Shh) pathway (AID 1259368; calls by dose curve;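 also: NIH/3T3-derived 3T3Gli1-Luc cells carrying a stable Gli1-driven firefly luciferase reporter; series mostly up to about 92 µM; nearly all actives have a fitted effect of over 15% in size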)
Summary of the method: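 Quantitative high-throughput format using a Gli1-driven firefly luciferase reporter line derived from NIH/3T3 cells. After a 24 hr compound treatment at 37 C and 5% CO2, luminescence reported Gli1 response element activity.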

[9] = qHTS assay to identify small molecule antagonists of the sonic hedgehog signaling (Shh) pathway (AID 1259369; calls by dose curve; also: nearly all actives have a fitted effect of over 45% in size)
Summary of the method: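 Stable Gli1-Luc reporter NIH/3T3 clone; quantitative HTS in stimulated mode with conditioned medium. Luminescence measured after 24hr compound treatment at 37 C.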

[10] = target: Estrogen receptor beta (Homo sapiens) (UniProt Q92731); assay: qHTS assay to identify small molecule agonists of the estrogen receptor beta (ER-beta) signaling pathway (AID 1259377; active = well fitted activation curve with a large enough effect in the signal ratio in the repeat runs, not every such curve was filed as active; the % refers to the signal ratio)
Summary of the method: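 Screening used GripTite ER-beta-UAS-bla cells held in 2% charcoal-stripped FBS medium. After overnight (16 hr) compound incubation at 37C, beta-lactamase activity was detected with a FRET substrate by fluorescence.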

[11] = target: Estrogen receptor beta (Homo sapiens) (UniProt Q92731); assay: qHTS assay to identify small molecule antagonists of the estrogen receptor beta (ER-beta) signaling pathway (AID 1259378; active = well fitted inhibition curve with a large enough effect in the signal ratio in the repeat runs, not every such curve was filed as active; the % refers to the signal ratio)
Summary of the method: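 ER-beta-UAS-bla HEK293T (GripTite) cells in 2% charcoal-stripped FBS medium were preincubated 6 hr at 37C, dosed with compound, then stimulated with 1 nM E2 (final) for 16 hr; beta-lactamase reporter read by B/G FRET fluorescence after 2 hr substrate loading.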

[12] = qHTS assay to identify small molecule agonists of the androgen receptor (AR) signaling pathway in the presence of an antagonist - cell viability counter screen (AID 1259379); also: nearly all actives have a fitted effect of over 25% in size; also: potency is read from the fitted curve at half-maximal effect
Summary of the method: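 Nilutamide-containing (3.0uM final) MDA-kb2 cultures, 3,000 cells/well, were treated with compounds across 15 concentrations. After 16 hr at 37C with no CO2, cell viability was determined by CellTiter-Fluor fluorescence in the luciferase assay wells.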

[13] = qHTS assay to identify small molecule agonists of the estrogen receptor beta (ER-beta) signaling pathway - cell viability counter screen (AID 1259380); also: nearly all actives have a fitted effect of over 30% in size; also: potency is read from the fitted curve at half-maximal effect
Summary of the method: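 Steps: plate ER-beta-UAS-bla HEK293T cells, rest 6 hr; add compounds in DMSO; incubate 16 hr at 37C, 5% CO2; add FRET substrate 2 hr; add CellTiter-Glo, wait 30 min at room temperature; read luminescence.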

[14] = qHTS assay to identify small molecule antagonists of the estrogen receptor beta (ER-beta) signaling pathway - cell viability counter screen (AID 1259382); also: nearly all actives have a fitted effect of over 55% in size; also: potency is read from the fitted curve at half-maximal effect
Summary of the method: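 Viability is scored by CellTiter-Glo luminescence (30 min, room temperature) in ER-beta-UAS-bla HEK293T wells already read for reporter fluorescence. Compound exposure lasts 16 hr at 37C alongside 1nM 17-beta-estradiol in charcoal-stripped serum medium.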

[15] = qHTS assay to identify small molecule agonists or antagonists of the thyroid stimulating hormone receptor (TSHR) signaling pathway - wild type cell line counter screen (AID 1259384; calls by dose curve)
Summary of the method: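 Wild-type HEK293 cells were plated 18 h at 37 C/5% CO2, pin-dosed with compound plus Ro20-1724 medium, held 30 min at room temperature, then given cAMP-d2 and anti-cAMP-cryptate; fluorescence was read after 1 h. Fifteen concentrations, triplicate.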

[16] = target: Estrogen receptor (Homo sapiens) (UniProt P03372); assay: qHTS assay to identify small molecule agonists of the estrogen receptor alpha (ER-alpha) signaling pathway in the presence of an antagonist (AID 1259383; calls by dose curve; also: top concentration of the series differs between compounds; nearly all actives have a fitted effect of over 15% in size)
Summary of the method: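 Readout was ERE-driven luciferase luminescence in VM7Luc4E2 cells, which express full-length ER-alpha endogenously. Compounds were tested at 15 concentrations for 22hr alongside 10.0nM ICI-182,780 (final concentration).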

Measured: Potency

Estrogen receptor beta (Homo sapiens), sequence (Q92731 whole entry, looked up): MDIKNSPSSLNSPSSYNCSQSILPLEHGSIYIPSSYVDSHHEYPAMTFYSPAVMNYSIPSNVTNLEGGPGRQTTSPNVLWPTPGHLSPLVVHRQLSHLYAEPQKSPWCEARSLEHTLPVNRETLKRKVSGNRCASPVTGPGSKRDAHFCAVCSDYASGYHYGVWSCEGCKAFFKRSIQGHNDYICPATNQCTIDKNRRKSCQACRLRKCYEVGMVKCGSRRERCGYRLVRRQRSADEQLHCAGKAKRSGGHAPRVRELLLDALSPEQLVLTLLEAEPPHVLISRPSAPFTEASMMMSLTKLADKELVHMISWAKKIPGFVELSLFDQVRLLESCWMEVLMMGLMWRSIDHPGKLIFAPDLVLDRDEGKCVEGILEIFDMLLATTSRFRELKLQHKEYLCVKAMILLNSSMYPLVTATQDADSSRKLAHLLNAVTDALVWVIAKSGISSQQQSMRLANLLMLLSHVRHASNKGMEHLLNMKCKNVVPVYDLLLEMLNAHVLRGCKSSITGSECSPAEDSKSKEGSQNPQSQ
Estrogen receptor (Homo sapiens), sequence (P03372 whole entry, looked up): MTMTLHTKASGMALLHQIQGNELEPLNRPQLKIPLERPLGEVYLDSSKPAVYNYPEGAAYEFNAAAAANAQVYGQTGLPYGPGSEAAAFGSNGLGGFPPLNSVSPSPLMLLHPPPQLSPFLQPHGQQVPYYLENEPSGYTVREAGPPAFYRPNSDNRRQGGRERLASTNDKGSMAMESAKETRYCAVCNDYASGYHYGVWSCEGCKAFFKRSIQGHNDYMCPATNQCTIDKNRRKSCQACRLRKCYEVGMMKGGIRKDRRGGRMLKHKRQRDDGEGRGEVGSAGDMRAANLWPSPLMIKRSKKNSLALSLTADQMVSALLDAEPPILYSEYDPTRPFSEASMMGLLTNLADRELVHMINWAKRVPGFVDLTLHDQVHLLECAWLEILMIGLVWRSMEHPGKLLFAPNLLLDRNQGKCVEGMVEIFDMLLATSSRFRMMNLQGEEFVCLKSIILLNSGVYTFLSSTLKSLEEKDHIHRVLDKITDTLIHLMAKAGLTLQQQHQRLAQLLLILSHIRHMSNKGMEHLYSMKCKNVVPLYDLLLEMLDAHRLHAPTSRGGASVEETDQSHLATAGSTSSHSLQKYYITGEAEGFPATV

CCCCOCCOCCOCCCC
not listed: [15] | [16]
inactive: all other assays above

CN(C)CCCN1c2ccccc2CCc2ccc(Cl)cc21
inactive: [1] | [4] | [5] | [8] | [15]
48.6 µM (active) and inactive: [7]
active: [3] 48.6 µM | [6] 30.6 µM | [12] 48.6 µM and 33.5 µM | [13] 24.3 µM and 21.1 µM | [14] 24.3 µM and 18.8 µM

CCCCCCCCS(=O)(=O)Cl
not listed: [11] | [16]
inactive: all other assays above

C/C=C(\C)C#N
not listed: [6] | [10]
inactive: all other assays above

CC/C=C\CC/C=C/CO
not listed: [10] | [11] | [15] | [16]
inactive: all other assays above

CCCCCCCCCCCC
not listed: [9] | [10] | [11] | [16]
inactive: all other assays above

O=C1CCCC(=O)C1
not listed: [9] | [15] | [16]
inactive: all other assays above

C1OCOCO1
not listed: [10] | [11] | [14] | [16]
inactive: all other assays above

O=C(O)CNC(=O)c1ccc([N+](=O)[O-])cc1
not listed: [6] | [15] | [16]
inactive: all other assays above

N=C(N)c1ccccc1
not listed: [4] | [6] | [9] | [15] | [16]
inactive: all other assays above
